Sampled rows, rich in hits. Any-hit rate of the full collection: about 1%.
USP2a block = qHTS Assay for Inhibitors of Ubiquitin-specific Protease USP2a Using CHOP2 as the Reporter. Ubiquitin carboxyl-terminal hydrolase 2 (Homo sapiens), O75604. USP2 core, Ub-CHOP2 coupled fluorogenic reporter, 485/531. Potency, µM (titrated, usually from 38.3 µM), for inactives: at the top dose activity change, negative = inhibition, usual class: inhibitors. hit rate 0.01% among 330,000. AID 463254, 2010;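 further: potency means the concentration at half of the fitted maximal effect; plate controls were DMSO wells for no effect and full inhibition by NEM control for full effect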
Target sequence (O75604 whole entry, looked up): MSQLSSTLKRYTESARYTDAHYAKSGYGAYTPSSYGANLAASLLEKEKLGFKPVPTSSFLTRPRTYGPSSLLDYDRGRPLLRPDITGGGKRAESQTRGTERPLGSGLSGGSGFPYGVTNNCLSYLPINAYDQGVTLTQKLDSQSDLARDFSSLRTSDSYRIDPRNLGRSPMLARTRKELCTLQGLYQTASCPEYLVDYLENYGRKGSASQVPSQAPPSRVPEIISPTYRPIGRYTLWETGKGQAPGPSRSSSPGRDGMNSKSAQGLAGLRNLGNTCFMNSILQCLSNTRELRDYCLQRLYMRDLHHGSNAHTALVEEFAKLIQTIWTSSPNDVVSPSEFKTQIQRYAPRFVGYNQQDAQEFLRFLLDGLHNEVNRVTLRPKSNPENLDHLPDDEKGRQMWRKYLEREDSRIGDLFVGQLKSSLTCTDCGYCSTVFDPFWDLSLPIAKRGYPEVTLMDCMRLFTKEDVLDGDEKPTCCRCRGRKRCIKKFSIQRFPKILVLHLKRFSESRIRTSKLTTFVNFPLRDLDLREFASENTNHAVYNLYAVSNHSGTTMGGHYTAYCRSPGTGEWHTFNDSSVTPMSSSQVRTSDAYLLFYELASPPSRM
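Deubiquitinase activity read as fluorescence (485/531 nm) after Ub-CHOP2 cleavage activates the enterokinase reporter on its substrate; USP2 core 10nM, Ub-CHOP2 and substrate 25nM each, 30min compound preincubation then 60min RT; data normalized to NEM, curves fitted.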
GALK inhibitor = qHTS Assay for Inhibitors of Human Galactokinase (GALK) | Purified GALK, Kinase-Glo residual ATP luminescence | Potency, µM (highest dose often 57.5 µM), for the others: top-dose activity change, negative = inhibition, usual class: inhibitors | hit rate 0.007% among 270,000 | AID 1868, 2009; further: potency means the concentration at half of the fitted maximal effect; on the % scale 0 is the no-effect control and ±100 the full control effect
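GALK at 5 nM final was combined with compound, 35 uM ATP and 100 uM galactose in HEPES pH8.0 with MgCl2 and DTT. The reaction ran one hour at room temperature before luminescent ATP detection.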
RGS4 inhibitor = Inhibitors of Regulator of G Protein Signaling (RGS) 4: qHTS; hit rate 0.039% among 390,000; Transcreener GDP fluorescence polarization, RGS4-accelerated GTP hydrolysis; Potency, µM (highest dose often 114 µM), for inactives: at the highest dose activity change, negative = inhibition, hits mostly inhibitors; Regulator of G-protein signaling 4 (Homo sapiens), P49798; further: potency means the concentration at half of the fitted maximal effect; on the % scale 0 is the no-effect control and ±100 the full control effect; nearly all actives have a fitted effect of over 75% in size
Target sequence (P49798 whole entry, looked up): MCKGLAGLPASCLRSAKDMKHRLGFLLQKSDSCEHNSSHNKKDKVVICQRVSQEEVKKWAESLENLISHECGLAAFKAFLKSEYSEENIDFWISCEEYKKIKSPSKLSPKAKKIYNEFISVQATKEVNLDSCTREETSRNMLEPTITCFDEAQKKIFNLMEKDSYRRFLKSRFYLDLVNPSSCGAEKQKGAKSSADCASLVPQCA
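MLSMR compounds (23 nl, pin-transferred) preincubated 10 min at room temperature with a 500nM (2x) first reagent, then RGS4 at 900nM (2x) plus Transcreener GDP mix added; fluorescence polarization (620/688 nm) read before and after 90 min at 30 °C.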
Eya2 phos inh = qHTS Assay for Inhibitors of the Phosphatase Activity of Eya2; recombinant Eya2, OMFP fluorescence dephosphorylation (OMFP is methylfluorescein phosphate); Potency, µM (highest dose often 76.9 µM), for inactives: at the highest dose activity, negative = inhibition, hits mostly inhibitors; hit rate 0.006% among 330,000; AID 488837, 2010; further: potency means the concentration at half of the fitted maximal effect; on the % scale 0 is the no-effect control and ±100 the full control effect
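Eya2 (0.2 uM) preincubated 10 min at ambient with compound, then OMFP substrate added at 50 uM; 10 min reaction in 50 mM HEPES pH 7.5, 50 mM NaCl, 5 uM MgCl2, 0.05% BSA, 1 mM DTT. Fluorescence read at Ex 485/Em 525 nm.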
TrxR1 substrate = qHTS Assay for Substrates of Mammalian Selenoprotein Thioredoxin Reductase 1 (TrxR1): qHTS. Potency, µM (doses to about 114 µM), for the others: top-dose activity change, negative = substrate turnover. purified TrxR1 substrate turnover, NADPH consumption readout. hit rate 0.01% among 390,000. Thioredoxin reductase 1, cytoplasmic (Rattus norvegicus), O89049. AID 588456, 2011; further: potency means the concentration at half of the fitted maximal effect; on the % scale 0 is the no-effect control and ±100 the full control effect; nearly all actives have a fitted effect of over 50% in size
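Rat TrxR1, dispensed at 90 nM, was prereduced with 400 uM NADPH (final) for 5 min at ~22 deg C, then incubated with compound 15 min before 400 uM selenite. A first-read NADPH fluorescence drop versus no-compound background flagged substrates.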
TrxR1 inh-1 = qHTS Assay for Inhibitors of Mammalian Selenoprotein Thioredoxin Reductase 1 (TrxR1): qHTS; recombinant rTrxR1, NADPH fluorescence consumption, selenite substrate; Potency, µM (doses to about 114 µM), without a hit: at the top dose activity change, negative = inhibition, usual class: inhibitors; hit rate 1% among 390,000; AID 588453, 2011; further: potency means the concentration at half of the fitted maximal effect; on the % scale 0 is the no-effect control and ±100 the full control effect; nearly all actives have a fitted effect of over 65% in size
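Rat TrxR1 (90 nM in the dispensed reagent) was pre-reduced with 400 uM NADPH for 5 min at room temperature, then incubated with compound for 15 min. After 400 uM selenite was added, NADPH fluorescence (Ex 340/Em 450 nm) was followed for 8 min.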
GR inh = qHTS Assay for Inhibitors of Mammalian Selenoprotein Thioredoxin Reductase 1 (TrxR1): Counterassay in Glutathione Reductase (GR) | activity change, negative = inhibition, % at 57.1 µM | 55 tested, under 10 active | shares compounds with TrxR1 inh-1 | purified GR, DTNB reduction absorbance 405 nm kinetic
TrxR1 inh-2 = qHTS Assay for Inhibitors of Mammalian Selenoprotein Thioredoxin Reductase 1 (TrxR1): Hit Validation in Primary Screen | shares compounds with TrxR1 inh-1 | recombinant TrxR1, NADPH fluorescence consumption, selenite substrate | Potency, µM, actives largely listed as inhibitors | hit rate 50% among 55
TrxR1 insulin MOA = qHTS Assay for Inhibitors of Mammalian Selenoprotein Thioredoxin Reductase 1 (TrxR1): Insulin MOA Assay; shares compounds with TrxR1 inh-1; Potency, µM; TrxR1 Trx-coupled insulin reduction, NADPH absorbance 340 nm; hit rate 20% among 55;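 active means compounds with a measured potency under 100 micromolar; inconclusive means filed, but no rule given; inactive means potency at or above that, or unmeasurable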
TrxR1 inh-3 = qHTS Assay for Inhibitors of Mammalian Selenoprotein Thioredoxin Reductase 1 (TrxR1): DTNB Assay | AID 652256, 2013 | hit rate 90% among 55 | purified TrxR1, DTNB reduction, A412 | shares compounds with TrxR1 inh-1 | Potency, µM;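 active means a half-inhibiting concentration could be measured and was below 100 µM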
The depositor's hits bear a star; i = inactive; ? = inconclusive; · = not tested or not shown; [ ] = another dose, or the depositor's remark. Unless noted, the call rests on the fitted dose curve; in most records, active means well fitted curve in the direction sought with a large enough effect; inconclusive means small, poorly fitted or top-dose-only effect, or another doubt; inactive means no such curve, though single readings can be large; an effect the other way counts as inactive or inconclusive.

SMILES	USP2a block	GALK inhibitor	RGS4 inhibitor	Eya2 phos inh	TrxR1 substrate	TrxR1 inh-1	others
CN(CCCc1cnc[nH]1)C(=S)NCCCN(Cc1ccc(Cl)cc1)c1ccc(Br)cn1	·	·	-10%	·	0%	17%
Cc1ccc(NC2CC(=O)N(c3ccc(C)cc3)C2=O)cc1 (stereo not drawn)	-9%	-1%	-14%[11.4 µM]	-18%	-3%	25µM*
Cc1ccc(S(=O)(=O)N2CCN(c3nc(-c4cccs4)nc4ncccc34)CC2)cc1	·	·	12%	·	30%	48%
CN(C)c1ccc(/C=C/c2ccnc3ccccc23)cc1Br	·	·	·	·	3%	6%
CCCCCCC[n+]1ccc(/C=C/c2c(C)[nH]c3ccccc23)c2ccccc21	·	·	·	·	3%	-8%
N#CC1(NC(=O)COC(=O)c2cc(O)c3ccccc3c2O)CCCCC1	-4%	·	-33%	-21%	-2%	28µM*
O=C(NC1CCCC1)c1cnn2c(C(F)(F)F)cc(-c3ccco3)nc12	1%	-1%	3%	8%	17%	?
CC1(C)CC(=O)C2=C(C1)NC1=C(C(=O)c3ccccc31)C2c1ccccc1 (stereo not drawn)	-1%	1%	?	0%	-12%	40µM*
Cn1c(=O)c(=O)n(C)c2cc(N3CCCC3)c(NS(=O)(=O)c3ccc(Cl)cc3)cc21	1%	-5%	-25%	-2%	-1%	35µM*
O=C(c1ccccc1)[C@@H]1[C@@H]2C(=O)N(c3ccc(F)cc3)C(=O)[C@@H]2C2CCCN21 (stereo partly drawn)	10%	1%	?	6%	-3%	50µM*	GR inh=3;TrxR1 inh-2=?;TrxR1 insulin MOA=i;TrxR1 inh-3=7.4µM*
Cc1cccc(CS(=O)(=O)c2ncc(Cl)c(C(=O)NCc3ccc4c(c3)OCO4)n2)c1	0%	3%	-37%	?	20%	5%
CCCCN(CCCC)CC(O)c1cc(Cl)cc2c1-c1ccc(Cl)cc1C2=Cc1ccc(Cl)cc1 (stereo not drawn)	·	·	·	·	7%	-7%
CCOC(=O)c1c(-c2ccccc2)csc1NC(=O)c1nc(S(=O)(=O)CC)ncc1Cl	·	·	-34%	·	0%	3.2µM*
C=CCOc1ccc(/C(O)=C2/C(=O)C(=O)N(CCCN3CCOCC3)C2c2ccc(OC)cc2)cc1 (stereo not drawn)	-1%	-3%	-29%	4%	-13%	?
Cc1ccc(N2C(=O)[C@@H]3[C@H](C2=O)C2CCCN2[C@@H]3C(=O)c2ccccc2)cc1 (stereo partly drawn)	5%	-2%	?	-6%	0%[57.1 µM]	-25%[57.1 µM]
Cc1ccc(NC2=C(Cl)C(=O)c3ccccc3C2=O)cc1	0%	1%	-12%	-2%	-6%	3.5µM*
C=CCOc1ccc(C(c2c(C)n(C)n(-c3ccccc3)c2=O)c2c(C)n(C)n(-c3ccccc3)c2=O)cc1	-1%	5%	-12%	11%	1%	-3%
COCCNC(=O)c1ccc(-n2c(-c3ccccc3)cc3c2CCCCC3)cc1	·	·	0%	·	-10%[11.4 µM]	7%
CCOC(=O)C1=C(O)c2ccccc2C(=O)/C1=C\c1ccc(CC)cc1	-2%	-3%	?	-5%	-19%	10µM*
C=CCN1C(=O)c2ccc(C(=O)N(C)Cc3ccc(C)o3)cc2C1=O	0%	·	-36%	9%	6%	?
Clc1ccc(/C=C/c2ccnc3ccccc23)c(Cl)c1	·	·	·	·	-8%	?
C/C=C(\C)NNC(=O)Cc1ccc(OC)cc1	·	·	·	·	3%	6%
Cc1ccc(S(=O)(=O)/N=C2/NC(=O)/C(=C/c3ccc(Br)o3)S2)cc1	0%	-28%	-28%	8%	-8%	28µM*
Cc1ccc(S(=O)(=O)NCCc2cn3ccsc3n2)cc1	·	·	18%	·	1%[57.1 µM]	10%[57.1 µM]
Cc1cc(NS(=O)(=O)c2ccc(NC(=S)NC(=O)c3ccccc3)cc2)no1	-5%	0%	?	-9%	-19%	45µM*
SMILES	USP2a block	GALK inhibitor	RGS4 inhibitor	Eya2 phos inh	TrxR1 substrate	TrxR1 inh-1	others
COc1cccc(NC(=O)CN(C)CC(=O)c2c(C)[nH]c3ccccc23)c1	0%	·	-8%	0%	-2%	79µM*
C(=C\c1ccnc2ccccc12)/c1ccc2ccccc2n1	·	·	·	·	177%	47%
COC(=O)C1=C(C)N(c2ccc(F)c(Cl)c2)C(=O)C1	-1%	0%	-1%	5%	7%	14µM*
Cc1ccc(NC(=O)C2CCCN(c3ncnc4onc(C)c34)C2)cc1Cl (stereo not drawn)	·	·	-15%	·	-1%	29%
CC(C)(C)c1ccc(C(=O)CCCN2CCC(OC(c3ccccc3)c3ccccc3)CC2)cc1	·	·	8%[56.9 µM]	-16%	-10%[57.1 µM]	?
CCOc1cc(/C=C\[N+](=O)[O-])ccc1OCC(=O)N1CCOCC1	2%	0%	?	-7%	8%[57.1 µM]	8.9µM*
Cc1cc(O)ccc1NC(=S)NC(=O)c1cncc(Br)c1	-1%	3%	-44%	-3%	3%	4%
O=[N+]([O-])c1cc(Br)c(Nc2ccccc2)c([N+](=O)[O-])c1	-1%	·	?	14%	-1%	11µM*

Assay outcomes (PubChem BioAssay)
